Consider 13 compounds from PubChem BioAssay.

Assay [1] can be described thus: resazurin metabolic signal in HepG2 cells – cell-based, resazurin fluorescence, 24 h, PK04 Diversity Set, profiling panel (AID 1172). Note: test concentration not given here. To be noted: HepG2 viability, higher = more signal. For orientation: Resazurin is reduced to fluorescent resorufin, in cell work by metabolically active cells.
Assay [2] can be described thus: budding yeast growth changes without added modifier – OD600, strain BY4716, 24 h, basal condition, primary screen (AID 1173). Conditions: S. cerevisiae BY4716 growth, OD600, 24 h; higher = more signal, called active from +8 up or from −8 down.
A short description of assay [3]: viability profiling in MM1S myeloma cells – cell-based, resazurin fluorescence, basal, 24 h, PK04 Diversity Set, profiling panel (AID 1174).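 Note: MM1S multiple myeloma cell line; test concentration not given here.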 Conditions: higher = more signal, called active from +8 up or from −8 down.
Assay [4] deals with Dihydroorotate dehydrogenase (quinone), mitochondrial (Plasmodium falciparum (isolate 3D7)) (UniProt Q08210). The experiment in a line: inhibition of P. falciparum DHODH – biochemical, C-terminal His tag, absorbance 600 nm, primary screen (AID 1175).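 Note: recombinant parasite enzyme with a five histidine tag at its C terminus; test concentration not given here.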 To be noted: PfDHODH enzyme, DCIP absorbance 600 nm; higher = more signal, called active from +8 up or from −8 down.
Chain of Dihydroorotate dehydrogenase (quinone), mitochondrial (Plasmodium falciparum (isolate 3D7)) (Q08210 whole entry, looked up): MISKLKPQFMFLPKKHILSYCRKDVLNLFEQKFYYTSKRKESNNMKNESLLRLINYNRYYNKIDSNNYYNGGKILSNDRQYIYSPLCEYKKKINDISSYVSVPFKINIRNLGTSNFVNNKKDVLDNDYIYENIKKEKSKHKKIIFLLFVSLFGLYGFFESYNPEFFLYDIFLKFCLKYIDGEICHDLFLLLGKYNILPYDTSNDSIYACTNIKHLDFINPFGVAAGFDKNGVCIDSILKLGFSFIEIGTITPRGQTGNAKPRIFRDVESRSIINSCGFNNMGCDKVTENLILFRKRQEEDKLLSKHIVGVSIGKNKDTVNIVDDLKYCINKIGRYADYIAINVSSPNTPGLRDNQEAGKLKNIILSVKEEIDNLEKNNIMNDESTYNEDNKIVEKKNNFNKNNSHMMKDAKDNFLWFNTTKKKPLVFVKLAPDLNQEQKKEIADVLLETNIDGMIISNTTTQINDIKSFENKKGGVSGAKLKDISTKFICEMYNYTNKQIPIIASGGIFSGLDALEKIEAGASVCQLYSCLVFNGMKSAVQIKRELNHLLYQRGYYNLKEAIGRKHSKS
Assay [5] is described as follows: inhibition of PAO1 biofilm formation – strain PAO1, LB-PBS medium, absorbance 600 nm, primary screen (AID 1176). Note: test concentration not given here. Conditions: P. aeruginosa PAO1 growth/biofilm, A600, 12 h; higher = more signal.
Assay [6] in a line: growth modulation of vineyard yeast isolate – strain RM11-1a, OD600, basal, 24 h, primary screen (AID 1177).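 Note: cultures grown under basal conditions with no added stressor; test concentration not given here.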 Conditions: S. cerevisiae RM11-1a growth, OD600, 24 h; higher = more signal, called active from +8 up or from −8 down.
A short description of assay [7]: growth of efflux-deficient E. coli DRC39 – strain DRC39, OD650, 24 h, E. coli filamentation inducers, primary screen (AID 1178).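 Note: growth measured as culture turbidity by optical density at 650 nm; test concentration not given here.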 To be noted: E. coli DRC39 acrAB, higher = more signal, called active from +8 up or from −8 down.
A short description of assay [8]: growth of efflux-deficient E. coli DRC39 – strain DRC39, OD650, 48 h, E. coli filamentation inducers, primary screen (AID 1179).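 Note: screen aims at cell division blockers that make cells filament.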 To be noted: E. coli DRC39 delta-acrAB growth, higher = more signal, called active from +8 up or from −8 down.
The nature of assay [9]: viability profiling in RPMI8226 myeloma cells – cell-based, resazurin fluorescence, basal, 24 h, PK04 Diversity Set, profiling panel (AID 1180).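 Note: RPMI8826 multiple myeloma cell line at 5000 cells per well; test concentration not given here.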 Conditions: higher = more signal.
For assay [10], the target named is E3 ubiquitin-protein ligase XIAP (Homo sapiens) (UniProt P98170). Nature of the assay: small molecules binding XIAP protein – biophysical, small-molecule microarray, fluorescence 635 nm, primary screen (AID 1181).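 Note: score merges 667 nm emission and signal to noise over triplicate slides.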 To be noted: higher = more signal.
Chain of E3 ubiquitin-protein ligase XIAP (Homo sapiens) (P98170 whole entry, looked up): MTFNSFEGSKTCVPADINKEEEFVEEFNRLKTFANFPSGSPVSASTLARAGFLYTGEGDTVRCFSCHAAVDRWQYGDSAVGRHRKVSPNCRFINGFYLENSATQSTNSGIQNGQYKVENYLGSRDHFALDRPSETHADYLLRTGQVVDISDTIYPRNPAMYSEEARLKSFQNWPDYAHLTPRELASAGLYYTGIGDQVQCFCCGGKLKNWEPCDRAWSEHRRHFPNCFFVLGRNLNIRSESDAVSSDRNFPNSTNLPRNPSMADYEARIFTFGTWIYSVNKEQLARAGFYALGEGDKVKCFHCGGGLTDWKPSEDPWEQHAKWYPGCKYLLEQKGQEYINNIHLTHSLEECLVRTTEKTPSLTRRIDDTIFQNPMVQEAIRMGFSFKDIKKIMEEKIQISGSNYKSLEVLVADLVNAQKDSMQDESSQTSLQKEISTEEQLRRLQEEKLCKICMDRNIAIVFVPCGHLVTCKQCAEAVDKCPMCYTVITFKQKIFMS

The source made the active and inactive calls. Unless noted, the rule behind the calls is not given here.

For `CC(C)C(O)C1C=CC2C(=O)N(C)C(=O)C2N1N(c1ccccc1)c1ccccc1` (stereo not given), the z-score in assay [1] is 0.207; in assay [2] it was 0.72 (inactive); in assay [3], -1.62 (inactive); in [5], 0.186 (inactive); in assay [6], 0.879 (inactive); in assay [7], -0.841 (inactive). Further, the z-score was 0.195 (inactive) in assay [8] and -0.583 in assay [9]. The composite z-score in [4] is 0.85 (inactive); in [10], 0.23.
Turning to `COCCCNC(=O)[C@@]1(Sc2ccc(C)cc2)CC(=O)N(Cc2cc(C(F)(F)F)cc(C(F)(F)F)c2)[C@@H]1c1ccc(CO)cc1`, the z-score in [1] was -0.092; in [2], -0.138 (inactive); in assay [3], -0.538 (inactive); in [5], 0.158 (inactive); in assay [6], -0.219 (inactive); in assay [7] it was 0.0881 (inactive). The figures for the z-score in [8] and in assay [9] were 0.231 (inactive) and -0.368, respectively. In addition, the composite z-score in assay [4] is -0.669 (inactive); in assay [10] it was -0.0571.
As for `COc1c(C)cc(-c2cc3c(c(Cc4ccccc4)n2)[Si](C(C)C)(C(C)C)OC3)cc1C`, the z-score in assay [1] was -0.683; in assay [2] it was 1.06 (inactive); in assay [3], -0.533 (inactive); in assay [5], 0.055 (inactive); in [6], 0.576 (inactive); in assay [7], -0.363 (inactive). In addition, the z-score in [8] is -0.779 (inactive); in [9], -0.661. Moreover, the figures for the composite z-score in assay [4] and in assay [10] were -0.0592 (inactive) and -0.138, respectively.
Turning to `CC(=O)NCCCC[C@@H]1NC(=O)[C@@H]2C[C@H](C(=O)O)[C@H](c3ccc(O)cc3)N2C1=O`, the z-score in assay [1] was -0.253; in assay [2], 0.929 (inactive); in assay [3], 0.699 (inactive); in assay [5], -0.819 (inactive); in [6] it was 0.88 (inactive); in [7] it was 0.0763 (inactive). Further, the figures for the z-score in assay [8] and in assay [9] were -0.301 (inactive) and 0.517, respectively. Moreover, the results for the composite z-score in assay [4] and in assay [10] were 0.435 (inactive) and -0.0796, respectively.
Consider `C=C(COC)/C(=C/C[C@@H](OC(=O)c1ccncc1)c1cccc(OCCO)c1)c1cnc2ccccc2c1`, for which the z-score is -0.464 in [1]; -17.3 (active) in assay [2]; -0.835 (inactive) in [3]; 1.17 (inactive) in assay [5]; -5.29 (inactive) in assay [6]; -0.451 (inactive) in assay [7]. Moreover, the z-score was -0.318 (inactive) in [8] and -0.526 in assay [9]. Moreover, the composite z-score in assay [4] was -6.7 (inactive); in assay [10], 0.594.
For `COCCCNC(=O)[C@@H]1c2ccccc2C(=O)N(Cc2ccccc2C(F)(F)F)[C@H]1c1ccc(CO)cc1`, the z-score in assay [1] is 0.816; in assay [2], -0.756 (inactive); in [3] it was 1.51 (inactive); in assay [5] it was -0.727 (inactive); in [6], 0.186 (inactive); in assay [7], 0.414 (inactive). For the same compound, the z-score is 0.0948 (inactive) in assay [8] and 1.48 in assay [9]. Besides, the composite z-score in assay [4] was -0.955 (inactive); in assay [10], -0.138.
Take `CC[C@H]1C2=C3C(CC[C@H]4C(OCc5ccc(F)cc5C(F)(F)F)OC[C@](C)([C@@H]34)N(C(=O)OC(C)(C)C)C2)C2COC(=O)OCC21` (stereo not given in full): the z-score in assay [1] was -1.12; in assay [2] it was 0.485 (inactive); in [3], -1.46 (inactive); in assay [5] it was 0.551 (inactive); in [6] it was 0.368 (inactive); in assay [7] it was -0.678 (inactive). Moreover, the z-score in assay [8] is -0.36 (inactive); in [9], -0.556. Further, the composite z-score in assay [4] was 0.0979 (inactive); in assay [10], 0.131.
In the case of `Cc1ccc(S[C@]2(C(=O)NCc3ccccc3)CC(=O)N(C(C)C)[C@@H]2c2ccc(CO)cc2I)cc1`, the z-score in assay [1] is 0.059; in assay [2], -1.93 (inactive); in assay [3], -1.63 (inactive); in [5], -0.0807 (inactive); in assay [6], -0.964 (inactive); in assay [7] it was 0.484 (inactive). The z-score in assay [8] was 0.329 (inactive); in assay [9] it was -2.35. Moreover, the composite z-score was -0.335 (inactive) in [4] and -0.253 in assay [10].
`[N-]=[N+]=NCc1ccccc1C[C@@]1(C(=O)NCCN2CCOCC2)N=C(c2ccc(OCCCO)cc2)O[C@@H]1c1ccccc1N=[N+]=[N-]`: the z-score in [1] is -0.61; in [2], -1.22 (inactive); in [3], -0.37 (inactive); in assay [5], 0.124 (inactive); in assay [6], -0.304 (inactive); in [7], 0.647 (inactive). Also, the z-score in assay [8] is -0.456 (inactive); in [9], -0.0843. The composite z-score in [4] was 0.699 (inactive); in assay [10] it was 0.318.
In the case of `Cc1ccc(C(C)CC(O)C2C=CC3C(=O)N(c4ccccc4)C(=O)C3N2Nc2ccc(C(C)C)cc2)o1` (stereo not given), the z-score is -1.32 in assay [1]; 0.123 (inactive) in assay [2]; -0.905 (inactive) in [3]; 1.5 (inactive) in assay [5]; 0.685 (inactive) in assay [6]; -0.751 (inactive) in [7]. Further, the z-score in assay [8] was -0.682 (inactive); in assay [9], -1.03. Also, the composite z-score was 0.824 (inactive) in [4] and -0.0238 in assay [10].
With `O=C1NC(=O)C2C1C=CC(C(O)c1cc(C(F)(F)F)cc(C(F)(F)F)c1)N2Nc1ccc(Cl)cc1Cl` (stereo not given), the z-score in [1] was -1.71; in assay [2] it was -4.29 (inactive); in assay [3] it was -1.99 (inactive); in assay [5], 1.43 (inactive); in assay [6] it was 1.1 (inactive); in assay [7] it was -1.14 (inactive). Also, the z-score in assay [8] was -1.13 (inactive); in assay [9] it was -2.37. The composite z-score is -0.195 (inactive) in assay [4] and 0.214 in assay [10].
As to `CC(C)N1CC=CC23O[C@@H]4C=CCCOC(=O)C4[C@H]2C(=O)N(CCO)[C@@H]3C1=O` (stereo not given in full), the z-score in assay [1] was 1.74; in assay [2] it was -0.913 (inactive); in assay [3] it was 0.839 (inactive); in assay [5], 0.525 (inactive); in [6] it was -0.199 (inactive); in assay [7], -0.141 (inactive). The values for the z-score in assay [8] and in assay [9] were -0.327 (inactive) and 0.475, respectively. Moreover, the composite z-score in assay [4] was -2.29 (inactive); in assay [10], -0.251.
For the compound `CCOC(=O)C[C@H]1[C@H](OC(=O)c2ccc(-c3ccccc3)cc2)[C@@H](NC(=O)C2CCCCC2)c2cc(OCCCO)ccc2N1C(=O)c1ccccc1`, the z-score in [1] was -0.755; in assay [2], 1.44 (inactive); in assay [3] it was -0.464 (inactive); in [5] it was 0.656 (inactive); in assay [6], 0.925 (inactive); in [7], -0.406 (inactive). Moreover, the figures for the z-score in assay [8] and in [9] were -0.566 (inactive) and -0.95, respectively. The composite z-score in assay [4] was 0.141 (inactive); in [10], 0.0623.
